# Source: PubChem BioAssay (EPA / NIEHS)
# Where “and” joins values, the source holds several entries; their conditions need not be identical. Identical values can stand only once. Calls of active or inactive are those of the source. How the source made its calls: active means hit-call score of the fitted dose curve at least 0.9, where 1 is the maximum; inconclusive means response in the unintended direction; inactive means score below 0.9.
# Molecular target: rat CYP2A2, Cyp2a2 (gene 24895) (UniProt P15149)
# Assay: NVS_ADME_rCYP2A2: NovaScreen (NVS) CYP450-related Enzyme Activity (ADME) Assay for rat CYP2A2 (AID 2283116)
# Description: NVS_ADME_rCYP2A2 is a biochemical, single-readout assay that uses extracted gene-proteins in a cell-free assay. Measurements were taken 0.2 hour after chemical dosing in a 96-well plate.NVS_ADME_rCYP2A2 is one of one assay component(s) measured or calculated from the NVS_ADME_rCYP2A2 assay. It is designed to make measurements of enzyme activity, a form of enzyme reporter, as detected with fluorescence intensity signals by Fluorescence technology.Data from the assay component NVS_ADME_rCYP2A2 was analyzed into 1 assay endpoint. This assay endpoint, NVS_ADME_rCYP2A2, was analyzed in the positive analysis fitting direction relative to Acetonitrile as the negative control and baseline of activity. Using a type of enzyme reporter, loss-of-signal activity can be used to understand changes in the enzymatic activity as they relate to the gene Cyp2a2. Furthermore, this assay endpoint can be referred to as a primary readout, because this assay has produced multiple assay endpoints where this one serves a enzymatic activity function. To generalize the intended target to other relatable targets, this assay endpoint is annotated to the cyp intended target family, where the subfamily is xenobiotic metabolism.
# Binding assays used specific radioligands (tritiated, iodinated) with non-radioactive competitive displacement ligands in agonist or antagonist protocols (as indicated) and various reference compounds and inhibitors to titrate specific binding to receptors and transporters. Most enzyme assays (CYPs, kinases, phosphatases, proteases, HDACs) used recombinant protein and specific substrates (fluorescence mostly, some colorimetric and radioactive) and inhibitors, followed by a biochemical separation of substrate and product. All assays for the biochemical HTS were initially run in duplicate at a single concentration (10 uM for CYP450 assays and 25 uM for all others). Assay-chemical combinations meeting a pre-defined threshold (e.g., 30% inhibition and other criteria defined below) were then run in singleton concentration-response format with maximum concentration of 20 uM for CYPs and 50 uM for all others. Each assay was run with positive and negative controls, and concurrent controls on every plate. The follow-up (secondary) screen tested active chemical-pairs in concentration series, as well as a few additional assays not tested in the primary screen, some selected negative inactives, and several cases re-run in the concentration series for confirmatory purposes.
# Sequence of rat CYP2A2, Cyp2a2 (gene 24895) (P15149 whole entry, looked up): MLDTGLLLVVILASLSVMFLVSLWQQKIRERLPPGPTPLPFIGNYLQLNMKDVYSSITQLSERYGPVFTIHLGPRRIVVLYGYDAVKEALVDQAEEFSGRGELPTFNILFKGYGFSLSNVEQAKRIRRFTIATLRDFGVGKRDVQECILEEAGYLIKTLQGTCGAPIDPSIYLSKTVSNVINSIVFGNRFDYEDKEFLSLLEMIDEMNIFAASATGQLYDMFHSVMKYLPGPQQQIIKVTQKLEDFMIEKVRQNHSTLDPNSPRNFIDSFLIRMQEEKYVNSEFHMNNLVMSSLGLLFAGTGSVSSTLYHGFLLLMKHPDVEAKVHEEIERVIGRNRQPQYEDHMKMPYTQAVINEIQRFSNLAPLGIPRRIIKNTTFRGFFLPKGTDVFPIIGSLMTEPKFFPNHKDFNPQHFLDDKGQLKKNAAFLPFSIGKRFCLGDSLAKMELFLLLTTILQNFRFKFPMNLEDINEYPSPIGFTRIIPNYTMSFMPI
SMILES,AC50,outcome
CCOC(=O)C(C)Oc1ccc(Oc2nc3ccc(Cl)cc3o2)cc1 (stereo unspecified),2 µM (active),–
Oc1ccc(C(c2ccc(O)cc2)C(Cl)(Cl)Cl)cc1,1.02 µM (active),–
CCCCCCC(C)OC(=O)COc1nc(F)c(Cl)c(N)c1Cl (stereo unspecified),–,inactive
CCNc1nc(N)nc(Cl)n1,–,inactive
CCOC(=O)[C@H](C)Oc1ccc(Oc2nc3ccc(Cl)cc3o2)cc1,10 µM (active),–
CC(=O)[C@H]1CC[C@H]2[C@@H]3CCC4=CC(=O)CC[C@]4(C)[C@H]3CC[C@]12C,3.07 µM (active) and 7.82 µM (active) and 6.94 µM (active),–
CC(C)(c1ccc(O)cc1)c1ccc(O)cc1,2.98 µM (active) [middle of 4 runs],–
Cc1nn(C)c(Oc2ccccc2)c1C=NOCc1ccc(C(=O)OC(C)(C)C)cc1,–,inactive
CC(C)(C)[C@@H](O)[C@@H](Cc1ccc(Cl)cc1)n1cncn1,0.0348 µM (active),–
CCCCOC(=O)C(C)Oc1ccc(Oc2ccc(C(F)(F)F)cn2)cc1 (stereo unspecified),1.17 µM (active),–
C=CCOC(Cn1ccnc1)c1ccc(Cl)cc1Cl (stereo unspecified),0.0175 µM (active),–
